Experimental data taken from PubChem BioAssay AID1135 (Sanford-Burnham Center for Chemical Genomics, 2008).
In all, about 200,000 compounds went through this assay and about 65 (0.03%) were called active.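 How the source made its calls: active means over 50% inhibition of tissue-nonspecific alkaline phosphatase at 20 µM in the single-dose screen; inactive means the rest.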 The sample as a whole holds a higher share of actives than the screen did.

Target: Alkaline phosphatase, tissue-nonspecific isozyme (Homo sapiens) (UniProt P05186)
Sequence (P05186 whole entry, looked up): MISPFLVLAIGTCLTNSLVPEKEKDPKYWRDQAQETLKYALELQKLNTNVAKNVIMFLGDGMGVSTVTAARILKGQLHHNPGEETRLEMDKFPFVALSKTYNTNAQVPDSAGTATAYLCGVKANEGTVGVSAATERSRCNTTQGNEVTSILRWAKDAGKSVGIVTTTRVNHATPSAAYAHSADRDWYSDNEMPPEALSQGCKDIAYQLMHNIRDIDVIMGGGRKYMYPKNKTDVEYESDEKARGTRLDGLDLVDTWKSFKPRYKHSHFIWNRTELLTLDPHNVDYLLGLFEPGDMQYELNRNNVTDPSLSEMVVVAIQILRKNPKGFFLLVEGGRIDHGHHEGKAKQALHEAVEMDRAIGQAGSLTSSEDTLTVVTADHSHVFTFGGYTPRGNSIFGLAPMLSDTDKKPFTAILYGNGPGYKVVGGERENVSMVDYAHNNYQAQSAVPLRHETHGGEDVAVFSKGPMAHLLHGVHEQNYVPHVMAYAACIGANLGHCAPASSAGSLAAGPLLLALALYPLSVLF
Assay: blockers of alkaline phosphatase TNAP activity – biochemical, luminescent, high phosphate acceptor level, uHTS, primary screen (AID 1135);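 further: plate controls were DMSO wells for no effect and EDTA-quenched wells as full inhibition for full effect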
Conditions: purified TNAP, CDP-star luminescence, 1 M DEA; at 20 µM; stronger effect = higher value

inhibition, inactive:
NS(=O)(=O)c1ccc(NC(=O)/C=C/c2ccccc2Cl)cc1 6.2%
O=C(NCc1cccs1)C(=O)NCC1OCCCN1S(=O)(=O)c1ccc(F)cc1 (stereo unspecified) 0.7%
COc1ccc(C)cc1NC(=O)C(Sc1ccccc1)c1ccccc1 (stereo unspecified) -3%
COc1ccc(OC)c(S(=O)(=O)Nc2cccc(-c3ccc4nncn4n3)c2)c1 -3.7%
O=C(CCCCCNC(=O)c1ccccc1)N/N=C/c1ccccc1 -6.8%
CCOc1ccc(S(=O)(=O)Nc2ccncc2)c(C)c1C -3.2%
CC(C)(C)C(=O)N1CCC[C@@]1(CO)C(=O)O 1.3%
CCn1c(SCC(=O)N/N=C/C=C/c2ccccc2[N+](=O)[O-])nnc1-c1ccccc1 1.3%
O=C(Nc1ccc2c(c1)OCO2)c1sc2cc(Cl)ccc2c1Cl 0.3%
O=c1c(-c2ccccc2)coc2cc(O)ccc12 -6.9%
O=C1OC(OC(=O)c2ccccc2Br)C(N2CCOCC2)=C1Cl (stereo unspecified) 4.1%
CCCCC(CC(C)O)c1n[nH]c(=S)n1-c1ccccc1 (stereo unspecified) 7.9%
Cc1cccc(C2=N/C(=C/c3cccs3)C(=O)O2)c1 -2.6%
Cn1cnnc1Sc1ccc(S(C)(=O)=O)cc1[N+](=O)[O-] 3.1%
CCN1CCN(C(C(=O)NC2CCCC2)c2cc3c(cc2[N+](=O)[O-])OCO3)CC1 (stereo unspecified) -2.4%
O=[N+]([O-])c1ccc(N/N=C2/CCCCC2c2ccccn2)c([N+](=O)[O-])c1 (stereo unspecified) 4%
CC(=O)c1cnc(SCC(=O)O)nc1C -1.6%
Cc1[nH][nH]c(=O)c1C(c1ccc2c(c1)OCO2)c1c(C)[nH][nH]c1=O 44%
O=C(CN1C(=O)/C(=C/c2ccccc2F)Sc2ccccc21)NCc1cccnc1 -4.7%
C/C(=N/NC(=O)CSc1ccccn1)c1ccc([N+](=O)[O-])cc1 -4.8%
O=C(CN1CCN(c2ccc(Cl)cc2)CC1)NCc1cccs1 -1.4%
COCCCNC(=O)CNC(=S)N(Cc1cc(OC)c(OC)c(OC)c1)C1CCCC1 -4.1%
COc1ccc(/C=C/C(=O)c2cc(Br)ccc(=O)c2O)cc1 12.7%
O=C(CC1SC(=Nc2ccccc2)N(Cc2ccccn2)C1=O)Nc1cccc(Cl)c1 (stereo unspecified) 3%
Cc1ccc(S(=O)(=O)N(C)C)cc1NC(=O)COC(=O)C1COc2ccccc2O1 (stereo unspecified) -3.2%
O=C(NNc1cc(Cl)ccc1Cl)c1cccnc1Cl -3.3%
Cc1ccc(C)c(NS(=O)(=O)c2ccc(OCC(=O)NCc3cccnc3)cc2)c1 3.1%
Cc1cccc(NC(=O)c2ccc3nsnc3c2)c1C -1.2%
Cc1ccc(-c2nc(-c3cccnc3)sc2CC(=O)Nc2ccc(C)c(Cl)c2)cc1 -1.4%
CCC(=O)Nc1c(C)n[nH]c1C -6.7%
CC(C)c1nc2sc3c(c2c(=O)n1N)CC(C)(C)OC3 -1.5%
C(=N\N1CCN(c2ccccn2)CC1)/C1=C(N2CCOCC2)C(=C/c2ccccc2)/CC1 -0.3%
CCSc1ccccc1C(=O)Nc1ccc2c(c1)OCO2 -5.5%
COc1ccc(NC(=S)NCCN2CCC(C)CC2)cc1 -0.4%
OCCC1CN(Cc2cccc(OC3CCCC3)c2)CCN1Cc1ccsc1 (stereo unspecified) -1.7%
O=C(/C=C/c1ccc(F)cc1)NC(=S)NNC(=O)c1cccnc1 -2.2%
Cc1ccc(/C(N)=N/OC(=O)COc2ccc(Cl)c(C)c2)cc1 -6.6%
CCOC(=O)C1C(c2ccc(Cl)cc2)NC(=S)NC1(O)C(F)(F)F (stereo unspecified) 4.4%
CCCC(=O)NC(=S)Nc1ccc(CN2CCOCC2)cc1 -4.1%
Cc1ccc(CSCC(N)C(=O)O)cc1 (stereo unspecified) 0.6%
COC(=O)c1c(NC(=O)c2c(Cl)cnn2C)sc(C)c1C -0.7%
COc1ccc(Cl)cc1NC(=O)[C@@H]1CCCN1C(=O)c1cccs1 1%
Cc1c(NC(=S)Nc2ccccc2)c(=O)n(-c2ccccc2)n1C 4.8%
Cc1ccc(NC(=O)CSCC(=O)NC2CCCCC2)cc1 -0.6%
Cc1cc(=O)oc2c1c(C)nn2-c1ccc(Cl)cc1 -6.1%
CC(=O)c1ccc(N2CCN(CC(=O)Nc3ccccc3N3CCOCC3)CC2)cc1 -5.4%
O=C(NNC1CC(=O)N(c2cccc(Cl)c2)C1=O)c1cccnc1 (stereo unspecified) -3.4%
Cc1cccc(C(=O)OCC(=O)Nc2sc3c(c2C#N)CCC3)c1 5.2%
C=CCn1c(SCCOc2ccc(OC)cc2)nnc1C(NC(=O)c1ccc(OC)cc1)C(C)C (stereo unspecified) -3.4%
S=C(Nc1ccc(Br)cc1Cl)NC1CCN(Cc2ccccc2)CC1 -5.2%
Cc1nc(CC(=O)NNS(=O)(=O)c2ccc(F)c(Cl)c2)cs1 -6.6%
CCNC(=O)CC1C(=O)N(c2ccc(F)cc2)C(=O)N1CCc1sccc1C (stereo unspecified) 3.2%
O=C(COc1ccc(Cl)cc1)NCc1nnc(SCC(=O)NCC2CCCO2)o1 (stereo unspecified) -2.4%
O=C(Oc1c(-c2ccco2)oc2ccccc2c1=O)c1cccnc1 -3.4%
C=CCNc1nc(Nc2ccc(Cl)cc2)nc(OC)n1 -3%
Cc1ccc(NC(=O)c2sccc2C)cc1[N+](=O)[O-] 0.9%
CC(C)(C)NC(=O)CN(C(=O)c1ccc(Cl)nc1)c1cccc2ccccc12 -2.9%
COc1ccc(Cl)cc1N(CC(=O)N1CCCCC1)S(C)(=O)=O -2.8%
CCN(CC)CCN(C(=O)c1ccc(N2C(=O)CCC2=O)cc1)c1nc2cc3c(cc2s1)OCO3 -2.1%
CCOCCCNC(=O)C(NC(=O)Cc1c[nH]c2ccccc12)c1ccc(OC)cc1 (stereo unspecified) 2.4%
COCCN(CCOC)S(=O)(=O)c1ccc(/C(O)=C(\C#N)c2nc3ccccc3[nH]2)cc1 -5.5%
